Data on six compounds can be found in PubChem BioAssay (NCATS).

A number with no mark means an inactive call. Inconclusive results are not listed. Activity calls are given as the source filed them. Unless noted, calls come from the whole dose curve; as a rule, active = well fitted curve in either direction with a large enough effect (not every such curve was filed as active); inconclusive = small, poorly fitted or top-dose-only effect, or another doubt; inactive = flat fitted curve, though single readings scatter.

The target in assay [1] is Lysosomal acid glucosylceramidase (Homo sapiens) (UniProt P04062). Put plainly: Glucocerebrosidase-p2 (AID 348; in the data active = potency below about 10 µM; note: potency is the fitted concentration of half-maximal effect). To be noted: purified GBA, blue fluorogenic substrate, 40 min. Put shortly:
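Normal human glucocerebrosidase (0.2 nM) with blue fluorogenic substrate (80 uM final) in citrate/phosphate pH 5.9 with 10mM sodium taurocholate, 0.01% tween-20; 40 min RT, NaOH/glycine stop; fluorescence Ex 365/Em 440; AC50 from a titration from 0.6 nM upwards.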

The nature of assay [2]: AP1 Signaling Pathway (AID 357).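 Note: ME-180 reporter cells stimulated with EGF at its EC50 level; % is set by controls: 0 for no effect and ±100 for the full control effect.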 Conditions: ME-180 AP-1-bla reporter, EGF-induced, beta-lactamase ratio, 5 h; at 7.69 µM (top of the series) unless noted. The gist of the method:
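AP-1-bla ME-180 cells, Opti-MEM + 0.5% dialyzed FBS, plated overnight 37 °C. Cpd titration + EC50 EGF, 5 h 37 °C. CCF4 2.5 h RT; ex 405, em 460/530 ratio → %activity, AC50.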

Assay [3] has as its target Cytochrome P450 1A2 (Homo sapiens) (UniProt P05177). Put plainly: p450-cyp1a2 (AID 410; calls by dose curve; note: potency is the fitted concentration of half-maximal effect;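 for activity change, negative = inhibition: -100% = full effect of reference inhibitor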). To be noted: recombinant CYP1A2, luciferin-ME demethylation, luminescence; series mostly up to 11.4 µM. The gist of the method:
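O-Demethylation of luciferin 6' methyl ether by human CYP1A2 is monitored as luciferase luminescence. Substrate sits at Km (100uM); enzyme is 20nM. Values are scaled to 57 uM furafylline as maximal inhibition.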

Assay [4] in a line: NFAT Signaling Pathway (AID 444).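 Note: carbachol stimulus at about its EC50 of 1 µM final; % is set by controls: 0 for no effect and ±100 for the full control effect.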 Conditions: Jurkat NFAT-bla M1, carbachol, beta-lactamase ratio, 5 h; at 7.69 µM (top of the series) unless noted. The gist of the method: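 Jurkat cells with NFAT-driven β-lactamase reporter and co-expressed M1 receptor, stimulated with carbachol (final 1 uM, ~EC50), compound titration, 5 h at 37 °C. CCF4 loaded 1 h at RT; 460/530 nm ratio gave %activity and AC50.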

A short description of assay [5]: Stat Signaling Pathway (AID 446).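 Note: ME-180 cervical cancer cells given 40 pM IL-6 alongside compound; SIE-controlled beta-lactamase reporter measured as 460/530 nm FRET emission ratio; % is set by controls: 0 for no effect and ±100 for the full control effect.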 To be noted: ME-180 (cervical carcinoma) SIE beta-lactamase reporter, IL-6 stimulated, 5 h; at 7.69 µM (top of the series) unless noted. The gist of the method:
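Normalization used AC90 stimulation (300 pM IL-6) and AC90 inhibition (125 nM pan-JAK inhibitor at 40 pM IL-6). The underlying signal is SIE-driven beta-lactamase in ME-180 cells after 5 h IL-6 exposure with compound.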

For assay [6], the target named is Glucocorticoid receptor (Homo sapiens) (UniProt P04150). Put plainly: GR-GFP Redistribution (AID 450;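 active = compounds whose dose series gives a full or clear partial fitted curve of increased nuclear translocation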; note: potency is the fitted concentration of half-maximal effect). To be noted: U2OS GR-GFP nuclear translocation, laser cytometry, 2 h.
Sequence of Glucocorticoid receptor (Homo sapiens) (P04150 whole entry, looked up): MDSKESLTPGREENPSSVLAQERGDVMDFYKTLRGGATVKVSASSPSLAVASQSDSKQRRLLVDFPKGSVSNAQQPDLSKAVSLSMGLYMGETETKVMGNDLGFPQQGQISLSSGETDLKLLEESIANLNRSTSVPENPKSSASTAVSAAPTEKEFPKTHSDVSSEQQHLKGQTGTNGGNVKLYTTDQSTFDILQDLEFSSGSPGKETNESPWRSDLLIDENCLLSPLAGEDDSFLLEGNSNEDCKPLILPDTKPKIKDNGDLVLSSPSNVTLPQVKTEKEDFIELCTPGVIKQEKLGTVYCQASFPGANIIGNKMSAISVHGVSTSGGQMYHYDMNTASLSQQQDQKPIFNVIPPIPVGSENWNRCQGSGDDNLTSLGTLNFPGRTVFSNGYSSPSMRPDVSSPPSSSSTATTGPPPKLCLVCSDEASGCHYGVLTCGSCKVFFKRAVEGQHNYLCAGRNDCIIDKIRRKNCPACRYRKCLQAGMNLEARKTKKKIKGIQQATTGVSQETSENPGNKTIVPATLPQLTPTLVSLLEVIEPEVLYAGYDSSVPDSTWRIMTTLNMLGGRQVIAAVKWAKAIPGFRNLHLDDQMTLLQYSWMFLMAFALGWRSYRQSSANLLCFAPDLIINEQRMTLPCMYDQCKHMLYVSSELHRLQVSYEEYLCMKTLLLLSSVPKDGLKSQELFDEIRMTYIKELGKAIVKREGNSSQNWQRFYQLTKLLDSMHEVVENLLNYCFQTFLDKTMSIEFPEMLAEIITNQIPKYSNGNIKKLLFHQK
The target is the same in assay [7]. Put plainly: GR-EFC Redistribution (AID 451; calls by dose curve; note: potency is the fitted concentration of half-maximal effect). To be noted: CHO-K1 GR-EFC translocation, beta-gal luminescence, 2 h. The gist of the method:
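CHO-K1 cells expressing nuclear EA and GR-ED fragments of b-gal; compounds titrated up to 46 uM final, 2 h at 37 C. GR nuclear translocation read as complemented b-gal luminescence after 1 h RT detection.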

In assay [8] the target is Mitogen-activated protein kinase 10 (Mus musculus) (UniProt Q61831). As to the kind of experiment: JNK3 AlphaScreen Assay (AID 530).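 Note: kinase came from lysate of stimulated human HepG2 cells; signal reports phosphorylation of biotinylated GST-cJun 1-79 at Ser73 with 10 µM ATP; % is set by controls: 0 for no effect and ±100 for the full control effect.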 To be noted: JNK3 lysate, c-Jun phosphorylation; series mostly up to 57.1 µM. Put shortly:
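Activity was read by AlphaScreen after JNK3-containing HepG2 lysate (cytokine pre-activated) phosphorylated biotinylated GST-cJun with 10 uM ATP at room temperature. Phospho-Ser73 cJun antibody with Protein-A acceptor beads provided detection.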
On the technique in general: Alpha assays give light when donor and acceptor beads are brought close together.

Assay [9] has as its target 3',5'-cyclic-AMP phosphodiesterase 4B (Homo sapiens) (UniProt Q07343). As to the kind of experiment: qHTS Assay for Inhibitors of PDE-IV (AID 607; active = well fitted activation curve with a large enough effect in the main read-out, with a control signal flat, not every such curve was filed as active; note: % of control where 0% means no effect). Conditions: HEK293 ACTOne CNG channel cells, membrane potential fluorescence; series mostly up to 22.9 µM. Put shortly:
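HEK293 ACTOne cells with CNG channel (1000/well), endogenous PDE4; membrane potential dye, compounds up to 22.9 uM final. Fluorescence Ex 535/Em 590; RO 20-1724 (100 uM final) as reference.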

In assay [10] the target is Cytochrome P450 3A4 (Homo sapiens) (UniProt P08684). Put plainly: qHTS Assay for Activators of Cytochrome P450 3A4 (AID 885; active = well fitted activation curve with a large enough effect; note: nearly all actives have a fitted effect of over 65% in size). To be noted: recombinant CYP3A4, Luciferin-PPXE luminescence, 60 min; series mostly up to 57.1 µM. The gist of the method: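 Human CYP3A4 dealkylates Luciferin-PPXE to luciferin, which luciferase detection converts to light. Substrate was at its KM (25uM), buffer 200mM KPO4, reaction 60 min at RT.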
Sequence of Cytochrome P450 3A4 (Homo sapiens) (P08684 whole entry, looked up): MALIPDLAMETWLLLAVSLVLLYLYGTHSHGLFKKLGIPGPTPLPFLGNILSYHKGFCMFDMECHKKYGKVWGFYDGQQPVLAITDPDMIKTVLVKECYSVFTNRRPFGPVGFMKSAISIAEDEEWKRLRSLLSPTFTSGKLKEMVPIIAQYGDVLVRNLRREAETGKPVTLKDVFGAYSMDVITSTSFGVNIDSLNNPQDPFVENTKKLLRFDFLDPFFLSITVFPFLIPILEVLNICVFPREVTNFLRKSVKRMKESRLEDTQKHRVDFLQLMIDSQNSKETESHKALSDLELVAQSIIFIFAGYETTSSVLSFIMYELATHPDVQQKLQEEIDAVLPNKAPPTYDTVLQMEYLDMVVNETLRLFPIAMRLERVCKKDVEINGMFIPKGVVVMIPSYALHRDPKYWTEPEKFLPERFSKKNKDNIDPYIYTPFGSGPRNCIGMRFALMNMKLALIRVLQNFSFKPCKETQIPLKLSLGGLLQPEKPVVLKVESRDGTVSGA
A general note: qHTS replaces the single test concentration by a dilution series.

Sequence of Cytochrome P450 1A2 (Homo sapiens) (P05177 whole entry, looked up): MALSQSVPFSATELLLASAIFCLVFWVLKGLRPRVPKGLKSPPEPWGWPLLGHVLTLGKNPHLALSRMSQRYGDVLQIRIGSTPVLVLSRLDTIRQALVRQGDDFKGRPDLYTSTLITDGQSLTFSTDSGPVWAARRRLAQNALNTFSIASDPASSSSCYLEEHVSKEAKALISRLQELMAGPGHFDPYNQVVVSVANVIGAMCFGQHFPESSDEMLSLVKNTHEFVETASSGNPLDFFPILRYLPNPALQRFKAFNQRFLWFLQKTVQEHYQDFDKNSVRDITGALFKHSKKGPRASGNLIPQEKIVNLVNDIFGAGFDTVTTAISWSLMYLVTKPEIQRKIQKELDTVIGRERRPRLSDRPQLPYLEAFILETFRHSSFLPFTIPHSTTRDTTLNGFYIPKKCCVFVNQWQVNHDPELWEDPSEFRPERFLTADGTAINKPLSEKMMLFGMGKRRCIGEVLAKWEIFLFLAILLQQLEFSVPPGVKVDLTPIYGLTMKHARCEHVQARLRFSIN
Sequence of Lysosomal acid glucosylceramidase (Homo sapiens) (P04062 whole entry, looked up): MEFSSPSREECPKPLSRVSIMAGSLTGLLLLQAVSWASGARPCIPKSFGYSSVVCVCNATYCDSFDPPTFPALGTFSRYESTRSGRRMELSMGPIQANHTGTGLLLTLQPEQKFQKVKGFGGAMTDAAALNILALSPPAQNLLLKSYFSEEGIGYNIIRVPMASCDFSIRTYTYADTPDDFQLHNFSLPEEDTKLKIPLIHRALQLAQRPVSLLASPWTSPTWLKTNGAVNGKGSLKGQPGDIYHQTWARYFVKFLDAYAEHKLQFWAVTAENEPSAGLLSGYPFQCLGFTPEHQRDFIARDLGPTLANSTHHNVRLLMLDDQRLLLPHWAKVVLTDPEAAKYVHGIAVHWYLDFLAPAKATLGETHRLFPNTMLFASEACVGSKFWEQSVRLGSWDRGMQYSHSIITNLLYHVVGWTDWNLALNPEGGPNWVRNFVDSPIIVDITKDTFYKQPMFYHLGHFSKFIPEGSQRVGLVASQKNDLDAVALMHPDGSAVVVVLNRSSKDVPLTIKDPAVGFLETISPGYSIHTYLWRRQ
Sequence of 3',5'-cyclic-AMP phosphodiesterase 4B (Homo sapiens) (Q07343 whole entry, looked up): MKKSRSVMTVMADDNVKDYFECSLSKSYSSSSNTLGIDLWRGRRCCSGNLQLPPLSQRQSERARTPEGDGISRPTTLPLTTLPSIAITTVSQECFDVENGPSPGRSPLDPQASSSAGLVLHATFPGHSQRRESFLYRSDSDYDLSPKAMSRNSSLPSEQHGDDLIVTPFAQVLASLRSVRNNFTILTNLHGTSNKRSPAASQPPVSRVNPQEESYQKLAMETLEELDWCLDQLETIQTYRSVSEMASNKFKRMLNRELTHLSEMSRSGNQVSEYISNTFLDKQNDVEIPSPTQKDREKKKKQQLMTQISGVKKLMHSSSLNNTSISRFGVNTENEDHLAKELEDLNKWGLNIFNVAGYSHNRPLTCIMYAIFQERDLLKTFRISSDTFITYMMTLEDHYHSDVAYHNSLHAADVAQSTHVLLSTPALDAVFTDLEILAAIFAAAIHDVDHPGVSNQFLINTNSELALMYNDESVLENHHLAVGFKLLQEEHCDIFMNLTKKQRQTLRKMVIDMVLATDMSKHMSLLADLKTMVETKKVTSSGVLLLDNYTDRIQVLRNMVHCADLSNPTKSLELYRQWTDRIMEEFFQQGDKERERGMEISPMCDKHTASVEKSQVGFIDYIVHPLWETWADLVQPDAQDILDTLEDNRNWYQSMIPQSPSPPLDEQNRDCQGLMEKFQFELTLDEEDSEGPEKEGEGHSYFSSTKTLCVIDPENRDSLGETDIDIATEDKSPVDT

For `c1ccc(CCN2CCCCCC2)nc1`, the Potency is more than 11.4 µM in assay [1], more than 46 µM in assay [6] and more than 9.22 µM in [7]. For the same compound, the activity change, negative = inhibition in [2] is -1.84%; in assay [4], -10.4%; in [8], 4.35% [at 11.4 µM]. Also, the Potency entry in assay [3] is “inactive”. For the same compound, in [5], the activity, negative = inhibition is 3.27%. In addition, the outcome in [9] was inactive.

With `NCCc1ccc(S(=O)(=O)O)cc1[N+](=O)[O-]`, the Potency in assay [1] is more than 11.4 µM; in [6], more than 46 µM; in [7] it was more than 9.22 µM. For the same compound, the activity change, negative = inhibition in [2] is -10.6%; in [4], -27.3%; in [8], 10.9% [at 11.4 µM]. The Potency result in assay [3] is “inactive”. For the same compound, the activity, negative = inhibition in [5] was 1.75%. Besides, in assay [9], the compound was classed as inactive.

For `N[C@H](Cc1c[nH]c2ccccc12)P(=O)(O)O`, the Potency in assay [1] was more than 11.4 µM; in [6], more than 46 µM; in assay [7] it was more than 9.22 µM. Besides, the activity change, negative = inhibition was -3.26% in [2], -3.98% in [4] and 4.66% [at 11.4 µM] in assay [8]. In addition, in assay [3], the Potency entry is “inactive”. In addition, the activity, negative = inhibition in [5] is -3.09%. Also, in assay [9], the result was inactive.

For the compound `N[C@@H](CSC1c2ccccc2-c2ccccc21)C(=O)O`, the Potency is more than 11.4 µM in [1], 2.51 µM (active) in assay [3], more than 46 µM in [6] and more than 9.22 µM in assay [7]. Moreover, the figures for the activity change, negative = inhibition in [2], in assay [4] and in [8] were 0.63%, -6.99% and -0.997% [at 11.4 µM], respectively. In addition, the activity, negative = inhibition in assay [5] is 3%. Also, the result in assay [9] was inactive.

Turning to `CC(C)c1nccn1Cc1ccc(Cl)cc1Cl`, the Potency in [1] was more than 11.4 µM; in assay [6], more than 46 µM; in assay [7], more than 9.22 µM. The activity change, negative = inhibition is -14.8% in [2], -21% in [4] and -0.456% [at 11.4 µM] in assay [8]. The Potency entry in assay [3] was “inactive”. Moreover, in assay [5], the activity, negative = inhibition was 1.75%. In addition, in assay [9], the result was inactive.

As to `N[C@H](Cc1ccc2oc3cc(=O)c4ccccc4c-3nc2c1)C(=O)O`, the Potency in [1] was more than 11.4 µM; in [3], 1.26 µM (active); in [6] it was more than 46 µM; in [7] it was more than 9.22 µM. The results for the activity change, negative = inhibition in [2], in [4] and in [8] were 25.4%, -17.2% and 0.331% [at 11.4 µM], respectively. Also, the activity, negative = inhibition in assay [5] was 7.75%. Further, the outcome in [9] was inactive. In addition, the activity change, positive = activation in assay [10] was -32.5% [at 11.4 µM].
